Screening data: PubChem, National Center for Advancing Translational Sciences (NCATS)
Pf growth 96h: P. falciparum growth inhibition at 96 hours | Potency, µM (doses to about 28.7 µM), most hits filed as inhibitors | hit rate 6.9% among 320,000 | P. falciparum luciferase reporter growth, 96 h
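Parasite growth measured via integrated firefly luciferase reporter in P. falciparum. Infected erythrocytes at 2% hematocrit, 0.05% parasitemia final were treated 96 hours at 37 C under 5% CO2, and luminescence was read.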
SARS PLpro yeast: blocks SARS-CoV papain-like protease in a yeast assay; Potency, µM (titrated, usually from 32.9 µM), actives largely listed as activators; S. cerevisiae expressing SARS-CoV PLpro, growth rescue; hit rate 0.19% among 330,000; calls by dose curve; note: nearly all actives have a fitted effect of over 55% in size
Sm TGR inh: blocks Schistosoma mansoni thioredoxin glutathione reductase. Q962Y6. purified TGR, DTNB reduction, TNB absorbance 405 nm. Potency, µM (titrated, usually from 114 µM), usual class: inhibitors. hit rate 3% among 360,000. AID 485364; note: nearly all actives have a fitted effect of over 60% in size
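Kinetic colorimetric format: TGR-catalysed, NADPH-driven DTNB reduction monitored via TNB absorbance. Enzyme dispensed at 20 nM; compound exposure 15 min at room temperature before reaction start.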
Pf growth 48h: P. falciparum growth inhibition at 48 hours (one generation); hit rate 5.9% among 310,000; Potency, µM (doses to about 28.7 µM), actives largely listed as inhibitors; P. falciparum luciferase growth in erythrocytes, 48 h
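Growth was read as firefly luciferase luminescence after a 48 h, 37 C, 5% CO2 exposure of compounds to reporter-bearing P. falciparum cultures (0.1% parasitemia, 2% hematocrit final) in Albumax-supplemented RPMI 1640.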
Numbers stand for hits; i = inactive; ? = inconclusive; nt = not tested or not shown; [ ] = remark or other dose. This is a sample that favours compounds with a hit; in the whole collection about 12% have one here. Unless noted, calls come from the whole dose curve; as a rule, active = well fitted curve in the direction sought with a large enough effect; inconclusive = small, poorly fitted or top-dose-only effect, or another doubt; inactive = no such curve, though single readings can be large; an effect the other way counts as inactive or inconclusive.

SMILES	Pf growth 96h	SARS PLpro yeast	Sm TGR inh	Pf growth 48h
CC(C)CC(=O)N1CCN(C(=O)c2ccc(F)cc2)CC1	13µM	i	i	i
Cn1c(=O)c2c(ncn2CCOc2cccc(Br)c2)n(C)c1=O	i	i	i	i
Cc1ccc(S(=O)(=O)N(C)S(=O)(=O)c2ccc(C#N)cc2)cc1	i	i	i	i
COc1cc(N=c2ssnc2Cl)cc(OC)c1	i	i	79µM	i
Cc1ccc(C)c(S(=O)(=O)Nc2ccc(O)c(Sc3ncn[nH]3)c2)c1	i	i	50µM	i
O=C1NC(=O)N(Cc2ccccc2Cl)C(=O)/C1=C/N1CCOCC1	i	i	3.5µM	i
COc1ccc(CNC(=S)Nc2cccc(C)c2)cc1	i	i	i	nt
O=C1CCN(CCc2ccccc2)CCN1[C@H](COc1ccccc1)Cc1ccccc1	3.3µM	i	i	?
COc1ccc(-c2ccc(OC)c([C@H]3[C@H]4C=CC[C@@H](C)[C@@H]4C(=O)N3Cc3ccccc3)c2)cc1OC	?	i	i	?
CCN(Cc1ccccc1)Cc1c(O)ccc2c(=O)c(-c3ccc(Cl)cc3)coc12	nt	nt	i	nt
OC(CN1CCCCC1)CN(c1ccccc1)c1ccccc1 (stereo not drawn)	9.3µM	i	i[11.4 µM]	nt
CC(OC(=O)/C=C/c1ccc2ccccc2n1)C(=O)N(C)c1ccccc1 (stereo not drawn)	i	i	i	?
CC(=O)NC(Cc1ccc(F)cc1)C(=O)NC1CCN(C(=O)Nc2ccccc2C)CC1 (stereo not drawn)	i	i	i	i
CN(C(=O)CSc1nnc(CN2CCCC2)n1Cc1ccccc1)c1ccccc1	?	i	i	11.7µM
O=C(O)Cn1c(C(F)(F)F)nc2ccccc21	i	nt	i	i
CCOC(=O)N1CCN(C(=O)c2ccc(CNS(=O)(=O)c3ccc(OC)cc3)cc2)CC1	i	i	i	i
Cc1nc(N2CCN(c3ccccn3)CC2)c2c(C)c(C(=O)Nc3c(F)cc(F)cc3Br)sc2n1	i	i	i	11.7µM
CCc1cccc(CC)c1NC(=O)CCS(=O)(=O)c1ccc2c(c1)CCN2C(C)=O	nt	nt	i	nt
CCOCc1cnc(C)nc1NCC(=O)c1c(C)n(C)c2ccc(OC)cc12	i	i	?	7.4µM
Cc1ccccc1CNC(=O)c1c(C)oc2c1C1=NCCN1C=N2	nt	nt	i	nt
COc1ccc(NC(=O)CNC(=O)c2nn(-c3ccc(OC)cc3OC)c(=O)c3ccccc23)c(OC)c1	3.3µM	i	i	?
COc1ccc(C(C[N+](=O)[O-])c2c(C)[nH]c3ccccc23)cc1OC (stereo not drawn)	?	i	i	2.1µM
Cc1ccc(NC(=O)CN2C(=O)S/C(=C/c3ccc(-c4cc(C(=O)O)ccc4C)o3)C2=O)cc1C	nt	i	i	i
COc1ccc(C(C)=O)cc1COC(=O)[C@H](Cc1ccccc1)NC(=O)c1ccco1	nt	i	nt	nt
CC1CCC(NC(=O)c2ccc3c(c2)N(Cc2cccc(Cl)c2)C(=O)c2ccccc2S3(=O)=O)CC1 (stereo not drawn)	nt	nt	i	nt
SMILES	Pf growth 96h	SARS PLpro yeast	Sm TGR inh	Pf growth 48h
Cc1cccc(NS(=O)(=O)c2cccc(C(=O)N3CCN(S(=O)(=O)c4ccccc4)CC3)c2)c1	12µM	i	i	?
O=C(Nc1ccc(Br)cc1Br)c1cccc2c1C(=O)N(C1CCCCC1)C2	?	i	i	?
COc1ccc(S(=O)(=O)N2CCN(C(=O)CCc3c[nH]c4ccccc34)CC2)cc1	?	i	i	?
CN1CCCN(CC(O)COCc2cccs2)CC1 (stereo not drawn)	i	i	50.1µM	i
O=C(N/N=C/c1ccccc1[N+](=O)[O-])c1ccc(CN2CCOCC2)cc1	9.3µM	i	i	i
O=C(c1cc(-c2ccc(Br)cc2)nc2ccccc12)N1CCN(c2ccccc2O)CC1	5.9µM	i	i	5.9µM
CCCC(C)C(=O)Nc1nc(C)c(-c2csc(Nc3ccc(Cl)cc3)n2)s1 (stereo not drawn)	?	i	i	?
Cc1nn2c(N3CCN(CCO)CC3)c3c(nc2c1-c1ccccc1)CCCC3	?	i	i	8.28µM
CCOC(=O)CC(=O)CSc1nc2c(cc1C#N)CCCCCC2	1.17µM	i	i	2.33µM
CC(C)NC(=O)c1cc2ccccc2o1	i	i	i	i
O=C(c1nc2ccc(Cl)cn2c1CN1CCC[C@H]1CO)N1CCCCCCC1	i	?	44.7µM	?
COc1ccc(C2=CC(=O)C=CC2=O)cc1	10µM	i	0.89µM	9.3µM
